# Screen size: about 4,800 compounds; about 420 (8.8%) showed an effect of 50% or more. The sample as a whole holds a higher share of strong results than the screen did.
# System: Plasmodium falciparum
# Test: Confirmatory screen in NF54 nanoGlo assay, in single point, at 2uM, 72h
# Assay type: functional, Erythrocyte
# Conditions: timepoint 72 hour
row,SMILES,% Inhibition [%]
1,COc1ccc(NC(=O)CN2N=C(C(=O)Nc3ccc(F)cc3)CCC2=O)cc1,-7
2,CN(Cc1nccn1C)C(=O)c1cc2ccccc2[nH]1,5
3,Oc1ccccc1CNc1cccc2cccnc12,98
4,Cc1cccc2ncnc(N(C)[C@@H](C)Cc3ccc(O)cc3)c12,79
5,O=C(Cn1cccc1-c1nc(-c2ccc(F)c(Br)c2)no1)N1CCc2ccccc2C1,1
6,CC1(C)C2OCCCC2C1(N)C(=O)Nc1cn[nH]c1 (configuration not stated),4
7,COc1cc(=O)[nH]cc1Br,-3
8,CCN(CCC1CCN(C(=O)Nc2ccc(OC3CCOCC3)c(C)c2)CC1)CC(C)C,-3
9,O=C(NC1CCOCC1)c1ccc(-c2ccc(F)c(F)c2F)cn1,6
10,O=C1O[C@@H](CO)CN1c1cccc(F)c1,-4
11,CCN1c2cc(C(=O)Nc3ccc(OC)cc3OC)ccc2C(=O)N2CCCC[C@H]21,8
12,Nc1ncnc(NCc2cccnc2OCC(F)F)c1Cl,7
13,Clc1cccc(N2CCN(Cc3nc(-c4ccco4)no3)CC2)c1,-6
14,c1ccc(Cn2ncc3cc(-c4nc(C5CC5)no4)cnc32)cc1,3
15,Cc1ccc(-c2ccnc3c(C(=O)NC4CC4)cnn23)cc1C,-2
16,CCCN1CCN(CC(=O)Nc2sccc2C#N)c2cc(F)ccc21,2
17,CC1CC(C(=O)Nc2[nH]c(=O)ncc2F)CC(C)(C)C1 (configuration not stated),92
18,Cc1cc2nc(C)c(=O)n(Cc3ccc(C(=O)NCCN4CCCC[C@@H]4C)cc3)c2cc1C,17
19,Cc1noc(C)c1CN1C[C@@H]2Oc3cc(F)ccc3C(=O)N(C)[C@@H]2C1,92

row,SMILES,% Inhibition [%]
1,Cc1cc(-c2ccco2)cc(Cl)c1N,-1
2,COc1ccc(Cl)cc1CNC[C@H](C)O,-6
3,Cc1ccccc1S(=O)(=O)NCc1nnc(C(=O)Nc2ccc(F)cc2F)s1,-5
4,CC1CCC(C)(NC(=O)Nc2ccn(C(C)C)n2)CC1 (configuration not stated),-11
5,Cc1nccn1-c1cc(CNC(=O)[C@H]2CCCN(S(=O)(=O)c3cccs3)C2)ccn1,2
6,O=C(Nc1nc(Cc2ccccc2)cs1)C1CCOCC1,2
7,COc1ccc(-c2cc(-c3ccccc3)nc(N3CCC(C)CC3)n2)cc1,50
8,CCc1nc2c(C(=O)N3CCOc4c(C)cc(C)cc43)ccnc2[nH]1,72
9,O=c1[nH]nc(-c2ccc3ccccc3c2)c2conc12,18
10,CCOC(=O)C1CCC(CN(Cc2ccc(OC)cc2)S(=O)(=O)c2cc(C(=O)Nc3ccc(OCC)cc3)ccc2F)CC1 (configuration not stated),50
11,Cc1cc2nc(C)c3c(n2n1)N(Cc1ccccc1Cl)CC3,-2
12,CC(C)(C)OC(=O)NC1CCCN(CC2CN(c3ccc(F)cc3)C(=O)O2)C1 (configuration not stated),-8
13,Oc1ccccc1-c1cnc(C(F)(F)F)s1,94
14,CS(=O)(=O)N1CC[C@H](N(C(=O)NCCc2ccccc2)C2CCOCC2)C1,-14
15,Brc1ccc2sncc2c1,-3
16,Cc1cc(C#N)cc(C)c1Oc1nc(Nc2ccc(C#N)cc2Br)nc(N)c1Br,-9
17,COCc1cc2nn(CC(=O)Nc3ccc(F)cc3C)c(=O)n2c(-c2ccccc2)n1,-15
18,CCN1C(=O)c2ccccc2N2C(=O)CC[C@@]12C(=O)Nc1cccc(OC)c1,92

# Source: ChEMBL document CHEMBL4888484, “Replenishing the malaria drug discovery pipeline: Screening and hit evaluation of the MMV Hit Generation Library 1 (HGL1) against asexual blood stage Plasmodium falciparum ,using a nano luciferase reporter read-out” (2022)
